Structures are written as SMILES. The panel holds about 83,000 compounds, 20% with a hit somewhere; the sample as a whole holds those more often.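 Each cell line was grown in a 96-well plate and treated with one concentration of compound for 48 hours. Values below 10 were considered active.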 Activity calls are given as the source filed them.

For the assay, the system named is HL-60(TB) leukemia. The assay can be described thus: NCI-60 one-dose screen, 48 h (100 = growth as untreated, 0 = no growth, -100 = all killed). The following applies: 10 µM unless noted.
For the compound `Cc1ccc(C)c(-n2c(-c3ccc(Br)cc3)csc2=NC(=O)c2ccccc2F)c1`, the growth was -21.6% (active).

Consider `COc1cc(NC(C)CN(CC(C)C)C(C)C)c2ncccc2c1` (centres undefined), for which the growth is 101% (inactive).

As to `CCOC(=O)/C(=C/c1c(-c2ccccc2)[nH]c2ccccc12)C(=O)c1ccc(Cl)cc1`, the growth was -10.6% (active).

Take `COc1ccc(CCl)c(C)c1OC`: the growth is 99% (inactive).

Source of the values: PubChem BioAssay (NCI).
